Screening results from PubChem BioAssay.
VLA-4 inh = inhibition in a human VLA-4 binding assay | P13612 | VLA-4 expressing cells, ligand binding flow cytometry | inhibition, % (about 7 µM as worked out from the volumes in the protocol) | hit rate 0.2% among 330,000 | AID 2557; in the data active means inhibition above about 50%
A3A deaminase = human APOBEC3A DNA deaminase inhibition | hit rate 0.41% among 330,000 | inhibition, % at 20 µM | P31941 | AID 493011 | recombinant A3A, FAM/TAMRA ssDNA deamination fluorescence;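 active means at least 40% inhibition at 20 µM here, with at most 30% in a related deaminase screen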;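 further: plate controls were A3A with DMSO for no effect and wells lacking A3A enzyme for full effect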
Target sequence (P31941 whole entry, looked up): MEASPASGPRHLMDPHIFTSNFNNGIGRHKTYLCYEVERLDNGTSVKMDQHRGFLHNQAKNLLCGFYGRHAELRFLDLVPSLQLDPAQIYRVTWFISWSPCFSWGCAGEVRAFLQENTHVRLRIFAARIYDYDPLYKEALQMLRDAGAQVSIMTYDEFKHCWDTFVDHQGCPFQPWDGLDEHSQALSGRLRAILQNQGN
beta cell repl = induces beta-cell replication in MIN6 cells | AID 2380 | MIN6 cells proliferation, ATPlite luminescence, 48 h; cells starved in 0.2% serum; 100% = growth in 10% serum | proliferation, % at 10 µM | hit rate 0.29% among 330,000;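 active means compounds whose signal lies at least 3.5 SD above the mean of all wells on their plate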;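 further: 0% = DMSO-treated cells in low-serum medium and 100% = 10% serum control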
A3G deaminase = blocks human APOBEC3G single-stranded DNA deamination. Q9HC16. recombinant A3G, ssDNA deamination FAM/TAMRA fluorescence. inhibition, % at 20 µM. hit rate 0.28% among 330,000. AID 493012;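 active means inhibition of at least 40% at 20 µM, with no more than 30% in the related APOBEC3A deaminase screen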;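 further: plate controls were DMSO wells with A3G for no effect and wells lacking A3G enzyme for full effect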
Target sequence (Q9HC16 whole entry, looked up): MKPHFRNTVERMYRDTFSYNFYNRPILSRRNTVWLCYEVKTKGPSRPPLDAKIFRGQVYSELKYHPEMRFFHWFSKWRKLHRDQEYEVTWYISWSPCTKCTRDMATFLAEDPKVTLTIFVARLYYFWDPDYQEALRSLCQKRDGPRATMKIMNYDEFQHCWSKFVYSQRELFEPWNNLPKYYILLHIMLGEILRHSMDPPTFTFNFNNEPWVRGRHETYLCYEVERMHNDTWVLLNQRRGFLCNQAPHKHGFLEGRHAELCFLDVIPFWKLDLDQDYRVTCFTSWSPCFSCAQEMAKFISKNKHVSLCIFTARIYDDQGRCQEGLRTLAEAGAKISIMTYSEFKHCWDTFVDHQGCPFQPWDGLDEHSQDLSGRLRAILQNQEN
NRP1-CendR mod = modulators of CendR peptide binding to human neuropilin-1; FAM-RPARPAR peptide binding to NRP-1, fluorescence polarization; inhibition, % at 25 µM; O14786; hit rate 0.85% among 360,000;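 active means inhibition or corrected inhibition above about 18%, plus a signal ratio from 0.5 to 1.5, limit read from the data, passing the limit was not always enough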
A3A conf = APOBEC3A (human) deaminase inhibition, confirmed; shares compounds with A3A deaminase; recombinant A3A, ssDNA deaminase UDG fluorescence assay; inhibition, % at 20 µM; hit rate 63% among 1,400;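 active means inhibition reaching a set limit, 80% of the first screen's cutoff, at 20 µM in any replicate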;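 further: plate controls were DMSO wells with A3A for no effect and wells lacking A3A enzyme for full effect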
UDG ctr A3A = inhibits UDG, flagging false APOBEC3A inhibitors. shares compounds with A3A deaminase. UDG counterscreen, FAM/TAMRA uracil oligo fluorescence. inhibition, % at 20 µM. 1,000 tested, under 10 active. AID 504714; call rule not given here
Numbers without * were called inactive; . = no result shown. Compounds with a hit are over-represented: about 1.8% of the library has one in this group of screens.

SMILES	VLA-4 inh	A3A deaminase	beta cell repl	A3G deaminase	NRP1-CendR mod	A3A conf	UDG ctr A3A
CN(C)C(=O)c1ccc(Nc2nc(-c3cccs3)nc3ccccc23)cc1	1.9	43.0*	-2.1	-5.0	13.1	12.7	-2.9
CSCCC(NS(=O)(=O)c1ccccc1)C(=O)Nc1nccs1 (centres undefined)	.	-5.1	6.8	-12.7	-20.0	.	.
COC(=O)C1=C(C)N(Cc2ccccc2)C(=NCCN2CCOCC2)N[C@H]1CCc1ccccc1	8.2	35.7	-2.3	6.2	-0.6	.	.
CCOC(=O)c1sc(N=NC2=C(O)CCCC2=O)c(C(=O)OCC)c1C	-24.7	40.3*	-3.1	18.9	5.0	18.2*	-0.3
CCOc1ccc(C(=O)NC(C(=O)NCc2ccccc2OC)C(C)C)cc1 (centres undefined)	5.4	-0.7	-2.2	-9.1	3.0	.	.
CCOC(=O)c1cc(-c2ccccc2)sc1NC(=O)C(C)C	-2.4	-4.8	0.9	-7.8	4.3	.	.
COc1ccc([N+](=O)[O-])cc1CSc1ccccn1	-12.7	52.3*	-1.4	7.2	0.5	45.8*	2.3
CCN(C[C@H]1N[C@@](Cc2ccccc2)(C(=O)OC)[C@H]2C(=O)N(Cc3ccccc3)C(=O)[C@@H]12)S(=O)(=O)c1ccc(F)cc1	37.1	-3.5	-1.0	-8.0	3.2	.	.
O=c1oc(-c2ccc(O)c(O)c2)cc2cccc(O)c12	-3.9	1.3	-3.9	-4.9	-15.7	.	.
CC(C)[C@H]1C=C(C(=O)O)O[C@@H](OCc2ccc(CO)cc2)C1	-16.0	-0.7	-0.3	-3.4	-3.9	.	.
CCOC(=O)c1c(/N=C/c2ccccc2O)sc2c1CCC2	1.2	97.6*	0.0	-3.8	-10.9	-3.1	-2.5
CC[n+]1c(C)cc(C)n1-c1ccccc1	5.7	93.2*	-0.1	14.4	17.6	75.3*	2.9
CC[C@@]1(C(=O)OC)N[C@H](CN(C)C(=O)c2ccc(C(C)(C)C)cc2)[C@@H]2C(=O)N(Cc3ccccc3)C(=O)[C@@H]21	32.8	1.5	-3.1	-1.5	-4.1	.	.
CCN1CCN(C(=O)c2cc3cc([N+](=O)[O-])ccc3oc2=O)CC1	10.5	-1.9	3.2	-6.5	10.8	.	.
O=C(Nc1ccc(Cl)cc1)c1ccc2c(=O)n3c(nc2c1)CCCCC3	1.8	51.8*	-4.1	11.4	-6.8	-3.8	.
O=C(COC(=O)c1cc2c(s1)CCC2)Nc1ccc(F)cc1	2.3	45.2*	-2.5	23.2	-13.3	48.7*	7.3
CCCCOc1ccc(OCCNC(=O)c2ccco2)cc1	5.2	3.1	-1.6	4.9	-10.4	.	.
COc1ccc(NC(=O)/C(C#N)=C/c2ccc(Br)o2)cc1	0.9	67.2*	-0.8	27.4	-6.7	58.2*	.
C/C(=N\Nc1ccc(Cl)c(C(=O)O)c1)c1cccs1	0.0	41.5*	0.1	15.6	-20.4	23.0	.
CCOC(=O)NC(=O)CN1C(=O)NC(C)(c2ccccc2)C1=O (centres undefined)	9.1	71.8*	-0.8	-8.7	15.4	-6.7	-0.5
O=C(Nc1cccnc1)C1Cc2c(-c3ccccc3Oc3ccccc3)ccnc2O1 (centres undefined)	.	.	.	.	0.8	.	.
O=C(O)c1ccc(N2C(=O)c3cccc4c(C(=O)O)ccc(c34)C2=O)cc1	-1.3	.	.	.	-31.2	.	.
CCN1/C(=C/c2cccc[n+]2C)Sc2ccc(OC)cc21	-283.7	53.2*	-4.9	15.0	-1.9	86.5*	-2.2
N#Cc1ccccc1S(=O)(=O)N1CCN(C(=O)c2cc3c(s2)CCC3)CC1	.	51.3*	-1.7	13.6	-3.8	35.8*	1.2
O=C(COC(=O)c1ccccc1Nc1cccc(C(F)(F)F)c1)NCc1ccco1	0.6	42.5*	-1.7	23.5	-24.2	23.2*	-1.5
SMILES	VLA-4 inh	A3A deaminase	beta cell repl	A3G deaminase	NRP1-CendR mod	A3A conf	UDG ctr A3A
CCN(CC)C(=O)[C@H]1C[C@H](CC(=O)NCCC2=CCCCC2)C(=O)N2CCc3c([nH]c4ccc(Cl)cc34)[C@]12C	.	2.7	.	3.6	-2.3	.	.
Cc1cc(C)n2nc[n+](C)c2n1	-4.9	52.5*	0.3	22.2	-1.8	39.5*	-2.1
COc1ccc(/C=C/C(=O)OC2CCCCC2CN(C)C)cc1 (centres undefined)	-3.6	6.4	0.5	3.0	-5.8	.	.
O=C(NC1CCCc2ccccc21)c1cc(Cl)ccn1 (centres undefined)	5.4	61.7*	-3.0	12.0	5.6	30.2	.
CC(C)(C)C1CCC(OC(=O)C[N+]2(C)CCCC2)CC1 (centres undefined)	3.6	46.6*	-1.7	14.5	0.0	79.0*	2.3
COc1cc(OC)cc(C(=O)NNC(=O)c2nn(C)c(=O)c3ccccc23)c1	-13.9	-1.6	-0.3	-7.6	1.9	.	.
CC(C)(C)C1CCC(OC(=O)C[N+]2(C)CCCCC2)CC1 (centres undefined)	10.2	89.8*	-2.6	11.4	6.2	84.5*	1.1
COc1cccc(C2c3cc4c(cc3OC(N3CCOCC3)C2C)OCO4)c1O (centres undefined)	.	.	.	.	12.8	.	.
CC1CCCC(C)N1C(=O)/C=C/c1ccc(S(=O)(=O)N2CCOCC2)cc1 (centres undefined)	.	1.1	-3.4	-7.5	4.4	.	.
Cc1cc(C)[n+](C)n1CC(O)Cn1c2ccccc2c2ccccc21 (centres undefined)	5.5	45.0*	2.1	10.7	-9.7	75.8*	1.5
CCNc1ccc(Br)cc(C(=O)/C=C/c2ccc3c(c2)OCO3)c1=O	-16.9	45.8*	-4.5	28.3	-166.4	18.7*	-3.6
O=C(O)c1ccc(COc2ccc(/C=N/NC(=O)c3cccs3)cc2)cc1	-2.4	51.3*	-3.1	16.6	-2.9	4.3	.
C/C(Cl)=C/Cn1c(SCC(C)C)nc2c1c(=O)[nH]c(=O)n2C	-15.7	-2.2	2.6	-5.1	11.7	.	.
COc1ccc(CCCC(=O)NCCc2ccccc2)c(C)c1	-0.2	40.8*	-1.6	6.5	1.4	11.7	.
O=C(O)c1cc(O)c2c(c1)C(=O)c1cc(O)cc(O)c1C2=O	10.4	67.3*	-3.3	28.0	5.5	59.0*	-0.1
CCc1noc(C)c1C(=O)N1CCN(S(=O)(=O)c2ccc(C(C)=O)cc2)CC1	22.3	40.0*	1.6	0.9	-3.5	-1.8	.
CN(CC(=O)Nc1cccc(F)c1)C(=O)Cn1c(=O)cnc2ccccc21	-2.3	2.3	-0.4	-8.3	8.8	.	.
COc1ccc(-c2sc3ccccc3c2-c2cc(OC)ccc2C=O)cc1	.	.	.	.	-0.9	.	.
CCN(CC)CC(O)Cn1c2ccccc2c2ccccc21 (centres undefined)	6.9	2.8	-0.9	-1.3	2.4	.	.
Cc1ccc(NC(=O)CCS(=O)(=O)c2cc3[nH]c(=O)c(=O)[nH]c3cc2C)cc1	-0.5	5.4	-4.0	-0.9	0.6	.	.
O=C(O)C/C(=C\c1cc(Cl)c2c(c1)OCO2)c1nc2ccccc2s1	2.7	44.9*	1.1	29.6	-41.3	37.6*	-2.0
